# Experimental data reported in PubChem BioAssay (NCATS).
# Inconclusive results are not listed. A call without a number means that no potency is given here. Calls of active or inactive are those of the source. Calls follow the shape of the dose curve; as a rule, active = well fitted curve in the direction sought with a large enough effect; inconclusive = small, poorly fitted or top-dose-only effect, or another doubt; inactive = no such curve, though single readings can be large; an effect the other way counts as inactive or inconclusive.
# Assays:
# [1] = system: Zika virus NS2B-NS3 protease; assay: Primary screen GU AMC qHTS for Zika virus inhibitors (AID 1347154); also: nearly all actives have a fitted effect of over 70% in size
# Method in brief: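 Unlinked Zika NS2B hydrophilic domain–NS3 protease complex at 25 nM in 10 mM Tris-HCl pH 8.0, 0.01% Tween 20, with an AMC peptide substrate. Fluorescence change (340/450 nm) over 15 min at room temperature, normalized to controls, fitted to 4-parameter Hill.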
# [2] = system: Zika virus NS2B-NS3 protease (unlinked complex); assay: Primary screen GU Rhodamine qHTS for Zika virus inhibitors: Unlinked NS2B-NS3 protease assay (AID 1347159); also: nearly all actives have a fitted effect of over 60% in size
# Method in brief: (§1)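 Buffer 10 mM Tris-HCl pH 8.0, 0.01% Tween 20. Unlinked protease 25 nM; compound preincubation 15 min, RT, protected from light. Substrate Rhod110, 1.5 microM; ~15% conversion in 15 min.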
# [3] = system: Zika virus NS2B-NS3 protease (linked construct); assay: Primary screen NINDS Rhodamine qHTS for Zika virus inhibitors (AID 1347160); details: outcome: dose series up to 57.1 µM unless noted; also: nearly all actives have a fitted effect of over 55% in size
# Method in brief: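 Aprotinin served as in-plate control. Conditions: 25 nM linked NS2B-NS3, pH 8.0 Tris buffer, titrated compounds, 15 min preincubation and 15 min reaction with 1.5 microM Rhod110 substrate at room temperature.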
# [4] = Confirmatory screen GU Rhodamine qHTS for Zika virus inhibitors qHTS (AID 1347157); also: nearly all actives have a fitted effect of over 70% in size
# Method in brief: as §1
# [5] = Confirmatory screen NINDS Rhodamine qHTS for Zika virus inhibitors (AID 1347161);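 also: purified Zika NS2B-NS3 protease with linked NS2B cofactor domain and Rhodamine110 peptide substrate; series mostly up to about 110 µM; nearly all actives have a fitted effect of over 60% in size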
# Method in brief: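 Single-chain NS2B-NS3 protease, 25 nM, pH 8.0; compounds preincubated 15 min. Activity: Rhodamine110 release from 1.5 microM substrate over 15 min, room temperature, data fitted to 4-parameter Hill.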
structure (smiles),measurement,setting,value
CC(=O)Nc1ccn(C2COC(COC(=O)c3ccccc3)O2)c(=O)n1 (stereo unspecified),Potency,[1],inactive
same,Potency,[2],inactive
same,outcome,[3],inactive
CCN(CC)CCOc1ccc(/C(=C(\Cl)c2ccccc2)c2ccccc2)cc1,Potency,[1],inactive
same,Potency,[2],inactive
same,outcome,[3],inactive
O=C(CCCCC(=O)Nc1c(I)cc(I)c(C(=O)O)c1I)Nc1c(I)cc(I)c(C(=O)O)c1I,Potency,[1],inactive
same,Potency,[4],inactive
same,Potency,[5],inactive
CCOC(=O)c1ccc(OCCN2C[C@H](O)[C@@H](O)[C@H](O)[C@H]2CO)cc1,Potency,[1],inactive
same,Potency,[2],inactive
same,outcome,[3],inactive
CCN(CC)C(=O)C1CN2CCc3cc(OC)c(OC)cc3C2CC1OC(C)=O (stereo unspecified),Potency,[1],inactive
O=c1[nH]c(=O)n([C@H]2O[C@H](CO)[C@@H](O)[C@@H]2O)cc1/C=C\Br,Potency,[1],inactive
CC(C)(C)c1ccc(C(=O)CCCCl)cc1,Potency,[1],inactive
CCCCNc1ccc(C(=O)OCCN(CC)CC)cc1,Potency,[1],inactive
same,Potency,[2],inactive
same,outcome,[3],inactive
CC(C)C[C@H](NC(=O)CNC(=O)[C@H](Cc1ccc(O)cc1)NC(=O)[C@H](CO)NC(=O)[C@H](Cc1c[nH]c2ccccc12)NC(=O)[C@H](Cc1cnc[nH]1)NC(=O)[C@@H]1CCC(=O)N1)C(=O)N[C@@H](CCCN=C(N)N)C(=O)N1CCC[C@H]1C(=O)NCC(N)=O (stereo in doubt),Potency,[1],inactive
Nc1c(NC/C=C\COc2cc(CN3CCCCC3)ccn2)c(=O)c1=O,Potency,[1],inactive
same,Potency,[2],inactive
same,outcome,[3],inactive
O=C(O)CNC(=O)CNC(=O)CNC(=O)CSC(=O)c1ccccc1,Potency,[1],inactive
same,Potency,[2],inactive
same,outcome,[3],inactive
CN1C(=O)CC(C)(c2ccccc2)C1=O (stereo unspecified),Potency,[1],inactive
Cc1nn(-c2ccccc2)c(C)c1/C=N/N1CCN(Cc2ccccc2)CC1,Potency,[2],inactive
same,outcome,[3],inactive
CO/N=C(/C(=O)N[C@@H]1C(=O)N2C(C(=O)O)=C(Cn3nnc(C)n3)CS[C@H]12)c1csc(N)n1,Potency,[1],inactive
same,Potency,[2],inactive
same,outcome,[3],inactive
COc1ccccc1N1CCN(CCN2C(=O)CC3(CCCC3)CC2=O)CC1,Potency,[1],inactive
same,Potency,[2],inactive
same,outcome,[3],inactive
CCCN(CCC)C(=O)C(CCC(=O)OCCCN1CCN(CCOC(=O)Cc2c(C)n(C(=O)c3ccc(Cl)cc3)c3ccc(OC)cc23)CC1)NC(=O)c1ccccc1 (stereo unspecified),outcome,[3],inactive
CC[N+]1(CC)CCC(=C(c2ccccc2)c2ccccc2)C1C (stereo unspecified),outcome,[3],inactive
